# Laboratory results reported in PubChem BioAssay (EPA / NIEHS).
# Records with an inconclusive call do not appear. The source made the active and inactive calls. Rule for the calls: active = hit-call score of the fitted dose curve at least 0.9, where 1 is the maximum; inconclusive = response in the unintended direction; inactive = score below 0.9.
# How the values were obtained:
# [1] = TOX21_p53_BLA_p2_viability: Viability Assessment in the Tox21 HCT-116 p53 Agonism Beta-lactamase Assay, Phase 2 (AID 2283591);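 note: compound exposure lasted 16 h at 37 °C; actives lower the ATP signal meaning cytotoxicity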
# How it was run: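 HCT116 p53-bla cells, 4000/well, dosed after 5 h plating (217-fold dilution of DMSO stocks) and incubated 16 h at 37C. Viability taken as cellular ATP by CellTiter-Glo luminescence after 30 min RT; signal loss marks cytotoxicity.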
# [2] = target: Cellular tumor antigen p53 (Homo sapiens) (UniProt P04637); test: TOX21_p53_BLA_p2_ratio: Tox21 HCT-116 p53 Agonism Beta-lactamase Assay, Ratio, Phase 2 (AID 2283592)
# How it was run: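 Ratio endpoint: beta-lactamase cleavage of CCF4-AM, blue (460 nm) over green (530 nm). HCT116 reporter line; 16 h treatment, 37C; substrate 2 h RT.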
# [3] = TOX21_p53_BLA_p3_viability: Viability Assessment in the Tox21 HCT-116 p53 Agonism Beta-lactamase Assay, Phase 3 (AID 2283593);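 note: cells exposed to compound for 16 h before reading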
# How it was run: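 HCT116 cells, 4000/well, dosed 5 h after plating by pin transfer (217-fold dilution from DMSO stock) and incubated 16 h at 37C, 5% CO2. Viability read as ATP luminescence with CellTiter-Glo after 30 min at room temperature.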
# [4] = target: Cellular tumor antigen p53 (Homo sapiens) (UniProt P04637); test: TOX21_p53_BLA_p3_ratio: Tox21 HCT-116 p53 Agonism Beta-lactamase Assay, Ratio, Phase 3 (AID 2283596)
# How it was run: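 Cells were seeded at 4000/well, rested 5 h at 37C, then dosed with DMSO compound solutions (217-fold dilution) for 16 h. CCF4-AM substrate was loaded for 2 h at room temperature, and the 460/530 nm emission ratio was fitted for gain of signal versus DMSO.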
# [5] = TOX21_p53_BLA_p4_viability: Viability Assessment in the Tox21 HCT-116 p53 Agonism Beta-lactamase Assay, Phase 4 (AID 2283597);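 note: hits lower the luminescence signal meaning cytotoxicity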
# How it was run: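 Cytotoxicity was inferred from loss of CellTiter-Glo luminescence. HCT116 cells had been dosed with compounds after 5 h plating, incubated 16 h at 37C and 5% CO2, and exposed to the CCF4-AM substrate for 2 h.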
# [6] = target: Cellular tumor antigen p53 (Homo sapiens) (UniProt P04637); test: TOX21_p53_BLA_p5_ratio: Tox21 HCT-116 p53 Agonism Beta-lactamase Assay, Ratio, Phase 5 (AID 2283599)
# How it was run: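 HCT-116 p53-bla cells (4000/well) plated 5 h, dosed with compound (217-fold DMSO dilution) for 16 h at 37 C; CCF4-AM substrate 2 h at room temperature. Activity is the 460/530 nm emission ratio (405 nm excitation), fitted in gain-of-signal direction versus DMSO.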
# [7] = TOX21_p53_BLA_p5_viability: Viability Assessment in the Tox21 HCT-116 p53 Agonism Beta-lactamase Assay, Phase 5 (AID 2283600)
# How it was run: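 Luciferase-coupled ATP quantitation of cells treated for 16 h (37C, 5% CO2) with test chemicals delivered in DMSO via a 217-fold dilution; 4000 cells/well; reagent incubated 30 min at room temperature before luminescence reading.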
# [8] = target: Cellular tumor antigen p53 (Homo sapiens) (UniProt P04637); test: TOX21_p53_BLA_p4_ratio: Tox21 HCT-116 p53 Agonism Beta-lactamase Assay, Ratio, Phase 4 (AID 2283601)
# How it was run: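 HCT-116 p53 beta-lactamase reporter cells (4000/well) preincubated 5 h, then compound (217-fold dilution of DMSO stock) for 16 h at 37C. CCF4-AM substrate added 2 h at room temperature; 460/530 nm emission ratio fitted upward versus DMSO.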
# Cellular tumor antigen p53 (Homo sapiens), sequence (P04637 whole entry, looked up): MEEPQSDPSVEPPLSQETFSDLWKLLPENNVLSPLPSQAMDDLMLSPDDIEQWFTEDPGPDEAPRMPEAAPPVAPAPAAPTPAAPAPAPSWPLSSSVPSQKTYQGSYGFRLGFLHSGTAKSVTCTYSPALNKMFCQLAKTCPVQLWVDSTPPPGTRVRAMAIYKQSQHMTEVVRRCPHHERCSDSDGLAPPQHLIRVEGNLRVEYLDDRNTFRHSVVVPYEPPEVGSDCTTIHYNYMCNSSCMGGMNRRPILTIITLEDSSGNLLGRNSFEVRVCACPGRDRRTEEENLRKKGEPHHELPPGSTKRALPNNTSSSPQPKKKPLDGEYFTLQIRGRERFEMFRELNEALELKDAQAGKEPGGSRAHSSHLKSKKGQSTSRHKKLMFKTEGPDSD
Structure (SMILES),outcome [1],outcome [2],outcome [3],outcome [4],outcome [5],outcome [6],outcome [7],outcome [8],AC50 [1],AC50 [2],AC50 [3],AC50 [4],AC50 [5],AC50 [6],AC50 [7],AC50 [8]
COc1nc(N)nc2c1ncn2[C@@H]1O[C@H](CO)[C@@H](O)[C@@H]1O,inactive,inactive,inactive,inactive,inactive,inactive,inactive,inactive,,,,,,,,
[O]=[Bi],inactive,inactive,inactive,inactive,inactive,inactive,inactive,inactive,,,,,,,,
COC(=O)C1=C(C)NC(C)=C(C(=O)OCCCN2CCC(c3ccccc3)(c3ccccc3)CC2)C1c1cccc([N+](=O)[O-])c1 (stereo not given),,,,,,,,,32.9 µM (active),42 µM (active),36 µM (active),36.8 µM (active),28.8 µM (active),43.6 µM (active),37.4 µM (active),42.8 µM (active)
Cc1cccc(C)c1OCC(=O)N[C@@H](Cc1ccccc1)[C@@H](O)C[C@H](Cc1ccccc1)NC(=O)[C@H](C(C)C)N1CCCNC1=O,inactive,inactive,inactive,inactive,,inactive,inactive,inactive,,,,,37.5 µM (active),,,
COc1c(C)c2c(c(O)c1C/C=C(\C)CCC(=O)OCCN1CCOCC1)C(=O)OC2,inactive,,inactive,,,,inactive,,,0.139 µM (active),,0.164 µM (active),0.805 µM (active),0.183 µM (active),,0.194 µM (active)
CC[C@@]1(O)C(=O)OCc2c1cc1n(c2=O)Cc2cc3c([N+](=O)[O-])cccc3nc2-1,inactive,,,,,,inactive,,,0.124 µM (active),0.685 µM (active),0.172 µM (active),0.654 µM (active),0.166 µM (active),,0.166 µM (active)
NC(N)=NCC1COc2ccccc2O1 (stereo not given),inactive,inactive,inactive,inactive,inactive,inactive,inactive,inactive,,,,,,,,
Cc1cc(O)c(C(C)C)cc1Cl,inactive,inactive,inactive,inactive,inactive,inactive,inactive,inactive,,,,,,,,
CCCCCCCCCOC(=O)c1ccc(O)cc1,,,inactive,inactive,,inactive,inactive,,53.3 µM (active),80.5 µM (active),,,23 µM (active),,,39.3 µM (active)
CN1CC(=O)N/C1=N/C(=O)Nc1cccc(Cl)c1,inactive,inactive,inactive,inactive,inactive,inactive,inactive,inactive,,,,,,,,
CC(C)c1ccc2sc3ccccc3c(=O)c2c1,inactive,inactive,inactive,inactive,,inactive,inactive,inactive,,,,,72.8 µM (active),,,
NC(=O)C(c1ccccc1)(c1ccccc1)[C@@H]1CCN(CCc2ccc3c(c2)CCO3)C1,inactive,inactive,inactive,inactive,inactive,inactive,inactive,inactive,,,,,,,,
Cc1cc(-c2ccc(N=Nc3cc(S(=O)(=O)O)c4ccccc4c3N)c(C)c2)ccc1N=Nc1cc(S(=O)(=O)O)c2ccccc2c1N,inactive,,inactive,,inactive,inactive,inactive,inactive,,6.5 µM (active),,12.6 µM (active),,,,
CCCOc1ccc(C(=O)OCCN(CC)CC)cc1N,inactive,inactive,inactive,inactive,inactive,inactive,inactive,inactive,,,,,,,,
C=CC(OCC)OCC,inactive,inactive,inactive,inactive,inactive,inactive,inactive,inactive,,,,,,,,
O=C1CCc2ccc(OCCCCN3CCN(c4cccc(Cl)c4Cl)CC3)cc2N1,inactive,inactive,,inactive,inactive,inactive,,inactive,,,23 µM (active),,,,23 µM (active),
CO[C@@H]1[C@@H](O[C@@H]2O[C@H](C)[C@@H](O[C@H]3C[C@@](C)(O)[C@@H](OC(=O)CC(C)C)[C@H](C)O3)[C@H](N(C)C)[C@H]2O)[C@@H](CC=O)C[C@@H](C)C(=O)/C=C/C2OC2C[C@@H](C)OC(=O)C[C@H]1OC(C)=O (stereo not given in full),inactive,inactive,inactive,inactive,inactive,inactive,inactive,inactive,,,,,,,,
CCCCCCCCCCOCC(O)CN (stereo not given),,inactive,inactive,inactive,,inactive,inactive,,36.8 µM (active),,,,36.8 µM (active),,,42.9 µM (active)
C=COCC1CCC(CO)CC1 (stereo not given),inactive,inactive,inactive,inactive,inactive,inactive,inactive,inactive,,,,,,,,
C=CCN1C(=O)C(CC(C)C)NC1=S (stereo not given),inactive,inactive,inactive,inactive,inactive,inactive,inactive,inactive,,,,,,,,
